This is an account of results in the supplement of paper PMC12669032.

The test system of this test is Roseburia intestinalis. Description: growth AUC relative to DMSO control (median of replicates) (fraction); higher = more growth (less inhibition), active = hit call of the paper. The following applies: 20 µM; 24 h. The method in brief:
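Gut bacteria were grown singly in mGAM at 37 °C without oxygen, from OD600 0.05, alongside 20 µM compound in 1% DMSO, and OD600 was read each hour for 24 h. Area under the growth curve was normalised to the median of solvent-only wells per plate, or to row and column medians on the industrial chemical plate. The minimum OD was set to 0 beforehand, and the reported value is the median of three biological replicates grown on separate days.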
Regarding `CC1(C)C(/C=C(\Cl)C(F)(F)F)C1C(=O)OC(C#N)c1cccc(Oc2ccccc2)c1` (stereo unspecified), the “growth AUC” value is 0.952 (inactive). On to `COCCN(C(=O)CCl)c1c(C)cccc1C`, for which the “growth AUC” value is 0.96 (inactive).

`O=c1c2cc(F)ccc2nc(-n2cncn2)n1-c1ccc(Cl)cc1Cl`: the “growth AUC” value was 0.975 (inactive). With `Nc1cc(Cl)ccc1Cl` the figure was 1.09 (inactive); with `CC(C)=CC1C(C(=O)OCc2cccc(Oc3ccccc3)c2)C1(C)C` (mixture of isomers), 0.908 (inactive). In the case of `CC(C)(C)c1ccc(CSc2cnn(C(C)(C)C)c(=O)c2Cl)cc1` it was 0.979 (inactive); in that of `COS(=O)(=O)[O-].Cn1c(-c2ccccc2)cc(-c2ccccc2)[n+]1C`, 0.948 (inactive). As for `C=CCN=C=S`, the “growth AUC” value is 0.986 (inactive). With `Cc1ccc(NC(=O)N(C)C)cc1Cl` the figure was 1.02 (inactive); with `CCNc1nc(NCC)nc(SC)n1`, 1.08 (inactive). In the case of `C=CCC1=C(C)C(OC(=O)[C@@H]2[C@@H](C=C(C)C)C2(C)C)CC1=O` (stereo partly specified) it was 1.05 (inactive). With `COP(=S)(OC)Oc1c(Cl)cc(C)cc1Cl` the figure was 0.912 (inactive); with `CCc1cc(C)cc(CC)c1-c1c(OC(=O)C(C)(C)C)n2n(c1=O)CCOCC2`, 0.981 (inactive); with `CC/C(=N\OC/C=C/Cl)C1=C(O)CC(C2CCOCC2)CC1=O` (stereo unspecified), 1.02 (inactive). As for `N#CC(CCc1ccc(Cl)cc1)(Cn1cncn1)c1ccccc1` (stereo unspecified), the “growth AUC” value was 0.911 (inactive). For `O=S(=O)(c1ccc(O)cc1)c1ccc(O)cc1`, the “growth AUC” value was 1 (inactive).
